HCV inh: inhibitors of hepatitis C virus infection | Huh7.5.1 HCVcc-Cre infection, luciferase reporter, 44 h | Potency, µM (highest dose often 41.8 µM), most hits filed as inhibitors | hit rate 3.4% among 340,000
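Infectious HCVcc-Cre (~0.5 moi) was added to cells just after compound, with cells seeded 4 h earlier at 1,000 per well. Luciferase activity after 44 h culture reported infection; substrate was incubated 15 min at room temperature before reading.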
Pf growth 96h: inhibits malaria parasite growth, 96 h; P. falciparum luciferase reporter growth, 96 h; Potency, µM (top dose mostly 28.7 µM), hits mostly inhibitors; hit rate 6.9% among 320,000
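Cell-based qHTS: luciferase-tagged P. falciparum in erythrocytes (2% hematocrit, 0.05% parasitemia final) incubated with compounds for 96 hours, 37 C, 5% CO2; luciferase detection reagent then added and luminescence measured.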
NS1 inh: influenza NS1 inhibition | Potency, µM (titrated, usually from 46.1 µM) | hit rate 0.4% among 270,000 | AID 2326; calls by dose curve; note: actives are rising curves; nearly all actives have a fitted effect of over 50% in size
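Growth recovery, yeast-based: influenza A NS1 expressed in S. cerevisiae causes slow growth, and suppressors are detected by OD600. The parent strain without NS1 is used as positive control.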
Vaccinia mCherry: vaccinia inhibition (mCherry reporter); Vaccinia virus mCherry reporter infection, fluorescence; Potency, µM (highest dose often 36.5 µM), usual class: inhibitors; hit rate 0.63% among 310,000; AID 720579; calls by dose curve; tested in A549 cells; note: nearly all actives have a fitted effect of over 35% in size
Vaccinia Venus: inhibitors of vaccinia virus (Venus reporter); Vaccinia virus Venus reporter expression, fluorescence; Potency, µM (top dose mostly 36.5 µM), most hits filed as inhibitors; hit rate 0.46% among 330,000; calls by dose curve; tested in A549 cells; note: nearly all actives have a fitted effect of over 30% in size
Pf growth 48h: inhibits P. falciparum growth in the first generation, 48 h; P. falciparum luciferase growth in erythrocytes, 48 h; Potency, µM (doses to about 28.7 µM), most hits filed as inhibitors; hit rate 5.9% among 310,000; AID 504832
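First compound was added to culture medium, then infected red cells at 0.1% parasitemia and 2% hematocrit (final). After incubation at 37 C under 5% CO2, luciferase detection reagent was dispensed and light output recorded.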
Large screens that a line does not name were inactive. This is a sample that favours compounds with a hit; in the whole collection about 11% have one here. Unless noted, calls come from the whole dose curve; as a rule, active = well fitted inhibition curve with a large enough effect; inconclusive = small, poorly fitted or top-dose-only effect, or another doubt; inactive = no such curve, though single readings can be large or run the other way.

Cc1nnc2sc(SCC(=O)Nc3ccc(Cl)cc3)nn2c1=O	Pf growth 96h inconclusive, Pf growth 48h inconclusive
CC1(C)N=C(N)N=C(N)N1c1cccc(C(=O)O)c1	none (no result: Pf growth 96h)
O=C(CN1C(=O)c2ccccc2C1=O)NC(Cc1ccccc1)C(=O)O (stereo not given)	none (no result: Pf growth 96h, NS1 inh, Pf growth 48h)
COc1ccc(C(=O)Nc2ccc(C3CC3(Cl)Cl)cc2)cc1 (stereo not given)	HCV inh inconclusive, Vaccinia Venus inconclusive
CCc1c(C)sc2nc(C(C)C)nc(SCC(=O)N3CCc4ccccc4C3)c12	HCV inh inconclusive, Pf growth 96h 13µM, Pf growth 48h 12µM
O=C(Nc1ccccc1)Nc1cccc(NC(=O)Nc2ccccc2)c1F	none
CCSc1ccc2c(c1)N(CCCN1CCN(C)CC1)c1ccccc1S2	HCV inh inconclusive, Pf growth 96h inconclusive, Vaccinia Venus inconclusive, Pf growth 48h 9.3µM (no result: NS1 inh)
Cc1ccc2c(c1)[C@H]1[C@H](CO2)[C@H](c2ccccc2)[C@]2(C)C(=O)N(Cc3ccccc3)CC(=O)N12	HCV inh inconclusive (no result: Pf growth 96h, NS1 inh, Pf growth 48h)
COc1ccc(/C=C/C(=O)Nc2ccc(-n3nncc3-c3ccccc3)cc2)cc1OC	HCV inh 12.6µM, Pf growth 48h inconclusive
COc1ccccc1C(=O)NCC(c1ccco1)N1CCc2ccccc21 (stereo not given)	HCV inh inconclusive, Pf growth 96h 5.2µM, Vaccinia mCherry inconclusive, Pf growth 48h 10µM (no result: NS1 inh)
COc1ccc(/C=C/C(=O)Nc2cccc(S(=O)(=O)N3CCCC3)c2)cc1OC	HCV inh 10µM, Pf growth 96h inconclusive, Pf growth 48h 13.1µM (no result: NS1 inh)
Cc1ccc(-n2ncc3c2CC(C)(C)CC3NC(=O)CCc2ccc(=O)[nH]n2)cc1 (stereo not given)	Pf growth 96h 13µM
COc1ccc2nc(NC(=O)C3CCN(C(=O)c4ccc(F)cc4)CC3)sc2c1	HCV inh inconclusive, Pf growth 96h 9.3µM, Vaccinia mCherry inconclusive, Vaccinia Venus inconclusive, Pf growth 48h inconclusive
N=c1c(C(=O)NCc2ccc(F)cc2)cc2c(=O)n3ccccc3nc2n1Cc1cccnc1	HCV inh inconclusive, Pf growth 96h 5.9µM (no result: Pf growth 48h)
CCN1C(=O)[C@H]2[C@@H](c3ccc(-c4ccc(OC)cc4)c(OC)c3)N3CCCC[C@@]3(C(=O)OC)[C@H]2C1=O	HCV inh inconclusive, Pf growth 96h 9.3µM, Vaccinia mCherry inconclusive, Vaccinia Venus inconclusive, Pf growth 48h 12µM (no result: NS1 inh)
COc1ccccc1OCC#CCN1CCCC(C)C1 (stereo not given)	none
O=C(NCc1ccccc1)[C@@H]1C[C@H]1[C@@H](NP(=O)(c1ccccc1)c1ccccc1)c1ccccc1	Pf growth 96h 15µM, Pf growth 48h inconclusive
O=c1oc2c(CN3CCCCC3)c(O)ccc2cc1-c1nc2ccccc2[nH]1	Pf growth 96h 10µM, Pf growth 48h inconclusive
Cc1ccc(CN2CC(=O)N3[C@H]4c5cc(C)ccc5OC[C@@H]4[C@H](c4ccccc4)[C@]3(C)C2=O)cc1	HCV inh inconclusive, Pf growth 48h 5.86µM (no result: NS1 inh)
Cc1ccc2c(c1)C(=O)C(=O)N2CC1COc2ccccc2O1 (stereo not given)	none
O=C(Nc1ccccc1O)C(c1ccccc1)c1ccccc1	HCV inh 13µM
CCN1C(=O)[C@@H]2[C@@H](c3ccc(-c4cccc(Cl)c4)c(OC)c3)N3CCCC[C@@]3(C(=O)OC)[C@@H]2C1=O	Pf growth 96h 3.7µM, Pf growth 48h 10µM (no result: NS1 inh)
COc1cc(CCN2C(=O)c3cccc4cccc(c34)C2=O)c(S(=O)(=O)NCCCO)cc1OC	Pf growth 96h 8.3µM, Pf growth 48h inconclusive
COc1ccc(NC(=O)c2c(C)noc2-c2snnc2C)cc1	Pf growth 96h 2.9µM, Pf growth 48h 13µM
Cc1[nH]c2ccc3ccccc3c2c(=O)c1C/C=C/Cl	HCV inh inconclusive, Pf growth 96h 14.7µM, Vaccinia mCherry inconclusive
COc1ccc(NC(=O)CC2C(=O)N(c3ccccc3)C(=O)N2Cc2ccco2)cc1 (stereo not given)	none (no result: NS1 inh)
CC(=O)c1cc(C)c(OC(=O)c2ccccc2)c(C)c1	none (no result: Pf growth 96h, NS1 inh, Pf growth 48h)
COc1ccccc1CNC1CCN(Cc2ccccc2)CC1	HCV inh inconclusive, Pf growth 96h inconclusive
CCN(CC)CCNC(=O)c1nn(-c2ccc(Cl)cc2)c2c1CCc1cc(OC)ccc1-2	HCV inh inconclusive, Vaccinia mCherry inconclusive, Vaccinia Venus 13µM (no result: Pf growth 96h, NS1 inh, Pf growth 48h)
CCc1nc2ccccc2c(C(=O)OCC(=O)N(CC(C)C)c2c(N)n(Cc3ccccc3)c(=O)[nH]c2=O)c1C	HCV inh inconclusive, Pf growth 96h 9.3µM, Pf growth 48h 12µM (no result: NS1 inh)
Cc1ccc(S(=O)(=O)CCC(=O)N(CCCN2CCOCC2)c2nc3ccccc3s2)cc1	Vaccinia mCherry 14.1µM, Vaccinia Venus inconclusive (no result: NS1 inh)
